In the library only some 1.2% were active in any assay of this set; here they are far more common.
HUVEC tox IL1B = HUVEC cytotoxicity counter-screen, IL-1B stimulated | HUVEC cell count loss, Hoechst imaging | cell count reduction, % at 2 µM | 0.41% of 94,000 active;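 active means cell count reduction more than 3 SD above the screen-wide mean, cut at about 70% in these data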
IL1B NFkB pot = enhances IL-1B driven NFkB nuclear translocation; HUVEC IL-1B NFkB p65 nuclear translocation imaging; activation, % at 2 µM; 0.3% of 94,000 active; AID 819;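 active means activation above 40%, about the mean plus 3 SD, also judged a hit on visual image review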;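 further: percent activation is computed from the nuclear over cytoplasmic p65 intensity ratio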
IL1B NFkB inh = blocks IL-1B driven NFkB nuclear translocation in HUVEC cells. HUVEC IL-1B NFkB p65 nuclear translocation imaging. inhibition, % at 2 µM. 0.43% of 94,000 active;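 active means inhibition above about 30% together with a positive call from visual inspection of the well image, limit read from the data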;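 further: nuclear over cytoplasmic p65 intensity ratio measured by imaging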
sEH inh = blocks human soluble epoxide hydrolase activity. recombinant human sEH enzymatic activity assay. 0.34% of 91,000 active. AID 707. P34913. inhibition, % at 2 µM; in the data active means inhibition above about 80%
Target sequence (P34913 whole entry, looked up): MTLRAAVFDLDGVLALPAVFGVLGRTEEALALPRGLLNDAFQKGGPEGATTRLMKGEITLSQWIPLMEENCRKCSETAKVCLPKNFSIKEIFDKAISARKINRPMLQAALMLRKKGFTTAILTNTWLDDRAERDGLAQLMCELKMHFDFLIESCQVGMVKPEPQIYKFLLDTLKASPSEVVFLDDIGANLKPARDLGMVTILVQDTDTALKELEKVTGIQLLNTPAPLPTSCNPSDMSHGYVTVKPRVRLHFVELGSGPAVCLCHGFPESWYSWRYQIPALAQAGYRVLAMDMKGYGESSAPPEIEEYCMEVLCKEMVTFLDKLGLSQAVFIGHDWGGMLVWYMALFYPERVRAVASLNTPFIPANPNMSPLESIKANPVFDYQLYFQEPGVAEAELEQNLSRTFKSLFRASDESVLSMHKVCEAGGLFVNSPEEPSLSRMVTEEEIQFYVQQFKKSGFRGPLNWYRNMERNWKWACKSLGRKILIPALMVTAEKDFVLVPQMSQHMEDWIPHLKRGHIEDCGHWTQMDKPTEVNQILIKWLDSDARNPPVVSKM
sEH activator = soluble epoxide hydrolase (human) activation; P34913; purified human sEH enzymatic activity, activator screen; activation, % at 2 µM; 0.04% of 91,000 active; AID 717; in the data active means activation above about 37%
Each line names hits and unclear results; the compound was inactive in the other large screens.

CC(Cc1ccccc1)NC(=O)NC(C)Cc1ccccc1 (stereo not given)	sEH inh 98 (no result: HUVEC tox IL1B, IL1B NFkB pot, IL1B NFkB inh)
COc1ccc(CN2CCN(c3ccccc3)CC2)c(C)c1C	none
C=CCN1C(=O)NC(=O)/C(=C/c2cccn2C)C1=O	IL1B NFkB inh 41
O=C(CCCOc1ccc(Cl)cc1Cl)N1CCC2(CC1)OCCO2	HUVEC tox IL1B 85, IL1B NFkB inh 97
c1ccc2c(CNC3CCCCCC3)c[nH]c2c1	none
CN1C(=O)C(C2(C#N)CCCCC2)C(=O)N(C)C1=O	IL1B NFkB pot 49
Cn1c(O)c(C(c2ccccn2)c2c(O)n(C)c(=S)[nH]c2=O)c(=O)[nH]c1=S	HUVEC tox IL1B 91
CCCCn1c(O)c(C=Nc2c(C)n(C)n(-c3ccccc3)c2=O)c(=O)[nH]c1=O	IL1B NFkB pot 48
CC(=NCCCN1CCOCC1)c1c(O)[nH]c(=O)[nH]c1=O	none
C/C(=N/OC(=O)N(C)C)c1ncc(C(F)(F)F)cc1N1CCOCC1	none
C=CCN1C(=O)NC(=O)C(Cc2ccc(OC)c(OC)c2)C1=O (stereo not given)	none
Cn1c(=O)cc(OCCCC(=O)N2CCC3(CC2)OCCO3)c2ccccc21	none

Screening results (PubChem)
